High-throughput results (PubChem)
Shown are actives, neighbours in structure and some others; about 15% of the full set was active somewhere.
ELG1 DNA repair – qHTS screen for small molecules that inhibit ELG1-dependent DNA repair in human embryonic kidney (HEK293T) cells expressing luciferase-tagged ELG1; HEK293T ELG1-luciferase reporter, luminescence, 16 h; DNA damage induced by 5-fluorouridine; Potency, µM (series often up to 46.1 µM), usual class: inhibitors; actives 2.3% (n = 330,000); further: nearly all actives have a fitted effect of over 55% in size
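Step one: seed 2,000 cells per well. Step two: pin-transfer compound or DMSO alongside 5-fluorouridine. Step three: incubate 16 hr, 37 °C, 5% CO2. Step four: add ONE-Glo, wait 30 min, read luminescence.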
Gal4-VP16 FLuc – VP16 counterscreen qHTS for inhibitors of ROR gamma transcriptional activity; Drosophila S2 Gal4-VP16 UAS-luciferase, luminescence, 20 h; Potency, µM (doses to about 53.6 µM), usual class: inhibitors; actives 3.5% (n = 310,000); AID 2546, 2010;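 further: Gal4-VP16 expression switched on by copper sulfate through the metallothionein promoter; nearly all actives have a fitted effect of over 50% in size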
DT40 TDP1 CPT – qHTS for Inhibitors of human tyrosyl-DNA phosphodiesterase 1 (TDP1): qHTS in cells in presence of CPT; chicken DT40 Tdp1-/-;hTDP1 cells + 20 nM CPT, ATP luminescence, 48 h; Potency, µM (top dose mostly 46.2 µM), most hits filed as inhibitors; actives 12% (n = 420,000); AID 686979, 2013; further: nearly all actives have a fitted effect of over 55% in size
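Cell growth measured by CellTiter-Glo luminescence after a minimum 48 h, 37 C compound exposure with 20 nM CPT in Tdp1-knockout DT40 cells stably expressing hTDP1, seeded 400/well; qHTS titration format.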
ALOX12 inh – Primary qHTS assay for inhibitors of human arachidonate 12S-lipoxygenase (ALOX12): Round 2; Potency, µM (doses to about 108 µM), hits mostly inhibitors; purified 12hLO, xylenol orange hydroperoxide absorbance; AID 1671190, 2021; actives 1.1% (n = 580,000)
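Purified human 12hLO (150 nM final) in 25 mM Hepes, 0.01% Triton X-100, pH 7.0 was preincubated 15 min at room temperature with compound. Then 40 uM arachidonic acid was added, 30 min. Hydroperoxide was read by Fe-XO absorbance ratio 573/405 nm.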
DT40 TDP1 no CPT – qHTS for Inhibitors of human tyrosyl-DNA phosphodiesterase 1 (TDP1): qHTS in cells in absence of CPT. DT40 Tdp1-/- hTDP1 cells, no CPT, ATP luminescence, 48 h. Potency, µM (highest dose often 46.2 µM), usual class: inhibitors. actives 15% (n = 420,000); further: nearly all actives have a fitted effect of over 55% in size
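Cells were dispensed at 400 per well, compounds added by pin tool, plates incubated ≥48 hr at 37 °C, then CellTiter-Glo added for 30 min at room temperature before luminescence reading. Line: DT40 Tdp1-/- complemented with hTDP1; camptothecin omitted.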
RORgamma inh – qHTS for inhibitors of ROR gamma transcriptional activity | Drosophila S2 Gal4-RORgamma UAS-luciferase reporter, 20 h | Nuclear receptor ROR-gamma (Mus musculus), P51450 | Potency, µM (series often up to 53.6 µM), most hits filed as inhibitors | actives 5.4% (n = 310,000) | AID 2551, 2010; further: nearly all actives have a fitted effect of over 60% in size
Target sequence (P51450 whole entry, looked up, the tested form may be a part): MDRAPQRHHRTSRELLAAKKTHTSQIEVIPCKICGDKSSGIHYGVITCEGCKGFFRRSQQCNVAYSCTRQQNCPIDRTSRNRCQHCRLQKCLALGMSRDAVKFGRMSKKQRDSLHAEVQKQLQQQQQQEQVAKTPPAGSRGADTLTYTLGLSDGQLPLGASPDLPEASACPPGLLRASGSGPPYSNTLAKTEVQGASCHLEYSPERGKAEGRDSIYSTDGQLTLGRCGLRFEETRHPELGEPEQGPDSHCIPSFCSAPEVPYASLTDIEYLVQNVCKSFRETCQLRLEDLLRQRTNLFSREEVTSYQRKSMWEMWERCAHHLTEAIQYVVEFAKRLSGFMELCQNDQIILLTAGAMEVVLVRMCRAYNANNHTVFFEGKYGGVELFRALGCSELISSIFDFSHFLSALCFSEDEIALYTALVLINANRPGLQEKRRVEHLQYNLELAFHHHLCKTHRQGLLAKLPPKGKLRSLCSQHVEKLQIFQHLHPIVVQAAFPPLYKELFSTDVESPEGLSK
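In this cell-based reporter format, copper sulfate (700 uM final) drives Gal4–ROR gamma fusion expression from a metallothionein promoter in Drosophila Schneider cells; compounds preincubated 1 hr, reporter read after 20 hr at ambient temperature.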
A number is an active result; – = inactive; ? = inconclusive; · = no result shown; [ ] = remark or other dose. The call rests on the fitted dose curve; in most records, active means well fitted curve in the direction sought with a large enough effect; inconclusive means small, poorly fitted or top-dose-only effect, or another doubt; inactive means no such curve, though single readings can be large; an effect the other way counts as inactive or inconclusive.

SMILES	ELG1 DNA repair	Gal4-VP16 FLuc	DT40 TDP1 CPT	ALOX12 inh	DT40 TDP1 no CPT	RORgamma inh
CC(C)Cc1nnc(NC(=O)CC(=O)Nc2ccccc2C(=O)O)s1	?	–	–	–	–	–
O=C(Oc1cccc2cccnc12)c1cccs1	–	2.8µM	0.92µM	?	0.82µM	1.6µM
Cc1cccc(CNC(=O)CCCn2nc(C)c3c(C)n(-c4ccccc4)nc3c2=O)c1	–	–	–	–	?	–
CCOC(=O)c1c(C)[nH]c(C(=O)C(C)OC(=O)c2cccc(OCc3c(C)noc3C)c2)c1C (stereo not drawn)	?	?	21µM	–	18µM	?
CCOC(=O)C1(CC2CC2)CCN(Cc2cn(C)c3ccccc23)CC1	–	?	21µM	–	18µM	?
CCOC(=O)c1c(C)[nH]c(C)c1C(=O)COC(=O)c1ccc(S(=O)(=O)N(CC)CC)cc1	–	–	–	–	–	–
COc1ccc(N2CCN(C(=O)C3CCCN(S(=O)(=O)c4ccc(C)cc4)C3)CC2)cc1 (stereo not drawn)	21µM	?	9.2µM	–	9.2µM	?
CN=c1scc(C)n1/N=C/c1ccco1	·	·	·	–	·	·
O=C(Cn1nnc2c(cnn2-c2ccccc2)c1=O)NCc1cccs1	–	–	?	–	23.1µM	–
CC(=O)OC1CC(C)(C)N(OC(=O)c2ccc(N)cc2)C(C)(C)C1	–	–	?	–	–	–
CCOCN(C(=O)Cn1cnc2ccccc21)c1c(C)cccc1CC	–	–	20.6µM	–	23.1µM	–
COCCNC(=O)Cn1cc(C(=O)c2ccco2)c2ccccc21	–	–[10 µM]	–	–	–	–
Cc1c(Cc2ccccc2)sc(/N=C/c2c(O)ccc3ccccc23)c1C(N)=O	?	–	23µM	·	?	–[10 µM]
O=C1C[C@H]2C=CCc3cccc(c32)CN1Cc1ccc(Br)cc1	·	·	?	·	11µM	·
CCCn1nccc1S(=O)(=O)N1CCc2nc(-c3ccccc3)[nH]c2C1	·	·	·	–	·	·
CC(NC(=O)NCCNc1cnccn1)c1ccc(C#N)cc1 (stereo not drawn)	·	·	·	–	·	·
CCOC(=O)c1ccc(NC(=O)c2nc(SCc3ccccc3F)ncc2Cl)cc1	·	·	?	–	?	·
O=C(CSc1nnc2ccc(-c3ccccc3)nn12)NCC1CCCO1 (stereo not drawn)	–	–	–	–	–	–
O=C(Nc1ccccc1O)c1cccc(NC(=O)c2ccco2)c1	12µM	?	21µM	–	13µM	?
COc1cccc(C(=O)NC(c2ccc(Cl)cc2)c2cc(Cl)c3cccnc3c2O)c1 (stereo not drawn)	·	·	8.2µM	–	5.8µM	·
CCNC(=O)CCc1c(C)nn(-c2ccc(F)cc2)c1Oc1ccccc1C	·	·	·	–	·	·
C=CCn1c(SCC(C)=O)nc2scc(-c3ccc(C)o3)c2c1=O	?	–	?	–	?	–
COc1cccc(C(=O)Nc2ccc(NC(C)=O)cc2)c1	?	–	–	–	–	–
C=CCNC(=S)Nc1cc(Cl)ccc1C	·	·	·	–	·	·
CNc1c(Cl)cc(/C=C2\C=Cc3ccccc32)cc1Cl	·	·	–	·	–	·
SMILES	ELG1 DNA repair	Gal4-VP16 FLuc	DT40 TDP1 CPT	ALOX12 inh	DT40 TDP1 no CPT	RORgamma inh
COc1ccc(NCC(=O)N/N=C/c2cc([N+](=O)[O-])ccc2N2CCCC2)cc1	–	–	21µM	–	?	–
CC(C)CNC(=O)C1(C)CCCN1C(=O)C(C)(C)Oc1ccc(Cl)cc1 (stereo not drawn)	·	·	?	–	16µM	·
Cc1ccc2nsnc2c1NC(=O)COc1ccccc1F	–	–	–	–	–	–
COc1ccccc1NC(=O)c1ccc(-c2ccc(Br)cc2)o1	–	–	7.3µM	–	5.8µM	–
CCCC(=O)N(Cc1cc(=O)[nH]c2ccccc12)c1ccc(OC)cc1	–	–	–	?	–	–
CC(CCc1ccccc1)NC(=O)C1(c2ccccc2)CCCC1 (stereo not drawn)	·	·	·	–	·	·
CCCNC(=O)NC(=O)COC(=O)c1ccc(S(=O)(=O)N(C)c2ccccc2OC)cc1	–	?	29µM	–	21µM	?
